{
  "source": "ChEMBL document CHEMBL3433997",
  "about": "“St. Jude Leishmania screening dataset” (2016)",
  "data": [
    {"target": "Glucose transporter (Leishmania mexicana) (UniProt O61059)", "assay": "ST_JUDE_LEISH: Cytotoxicity at 2uM final concentration against transgenic Leishmania Mexicana promastigotes LmGT2 that are glucose transport deficient and complemented with the L. Mexicana glucose transporter 2. Activity is measured by DNA content using SYBR green in vitro", "assay_type": "functional", "units": {"inhibition": "%"}, "values": [
      {"smiles": "COc1cc(SC)ccc1C(=O)N1CC(C)CC(C)C1", "note": "(stereo not given)", "inhibition": 9.2},
      {"smiles": "CC(C)C[C@H](NC(=O)c1cc(-c2ccc(F)cc2)no1)C(=O)O.CC(C)C[C@H](NC(=O)c1conc1-c1ccc(F)cc1)C(=O)O", "inhibition": 2.96},
      {"smiles": "Cc1cc(F)ccc1-c1nc(Nc2ccncc2)c2ccn(C)c2n1", "inhibition": 0.38},
      {"smiles": "COc1ccc(NC(=O)Nc2ccc(-c3ccccc3)cc2)cc1Cn1cnc(N2CCCNCC2)cc1=O", "inhibition": 4.94},
      {"smiles": "O=C(/C=C/c1ccc(Cl)c(Cl)c1)NCCCCCCN1CCCN(C(=O)Nc2cc(Cl)cc(Cl)c2)CC1", "inhibition": -2.48},
      {"smiles": "CN(C(=O)/C=C/c1cc(C(F)(F)F)ccc1F)C1CCN(CCCCCNC(=O)/C=C/c2ccc(Cl)c(Cl)c2)CC1", "inhibition": 2.56},
      {"smiles": "[O-][s+]1c(Cl)c(-c2ccc(Cl)cc2)c2ccc(Cl)cc21", "note": "(stereo not given)", "inhibition": 3.59},
      {"smiles": "Cc1ccc(Cc2c[nH]c(NCCSCc3ccc(CN4CCOCC4)o3)nc2=O)cn1", "inhibition": 3.98},
      {"smiles": "c1nc2nc3c(c(Nc4ccc5c(c4)CCC5)n2n1)CCC3", "inhibition": 1.24},
      {"smiles": "O=C(NCCCN1CCOCC1)c1csc(Nc2ccc(Cl)c(Cl)c2)n1", "inhibition": 0.12},
      {"smiles": "COc1cccc(C2(c3cccc(OC)c3)N=C(N)N(CCCc3ccccc3)C2=O)c1", "inhibition": -2.44},
      {"smiles": "Cc1nnsc1C(=O)Nc1ccc(-c2cccc(-c3nc4cc(C(F)(F)F)ccc4[nH]3)c2)cc1", "inhibition": 4.55},
      {"smiles": "Cc1cc(N(C)C)nc(Nc2ccc(NC(=O)C(C)Oc3ccccc3)cc2)n1", "note": "(stereo not given)", "inhibition": 9.35},
      {"smiles": "Cc1ncccc1C(=O)Nc1ccc(-c2cccc(-c3nc4cccc(C)c4[nH]3)c2)cc1", "inhibition": 3.38},
      {"smiles": "Oc1cc(Nc2ccnc3cc(-c4ccc(CN5CCCCC5)o4)ccc23)c(Cl)cc1F", "inhibition": 3.68},
      {"smiles": "CCc1c(C)nc(-n2nc(C)cc2NC(=O)CCc2ccccc2)[nH]c1=O", "inhibition": 2.86},
      {"smiles": "CCN(CC)S(=O)(=O)c1ccc(C(C)NC(=O)c2ccccc2COc2ccccc2)cc1", "note": "(stereo not given)", "inhibition": 5.03},
      {"smiles": "Cc1nnc(Sc2ncnc3scc(-c4ccc(F)cc4)c23)s1", "inhibition": 1.02},
      {"smiles": "Cc1ccccc1CN1CCCN(Cc2ccc(C(=O)Nc3ccc(Cl)cc3)cc2)CC1", "inhibition": 6.4},
      {"smiles": "Oc1ccc2nc(NCCCc3ccccc3)nc(NCCc3ccccc3)c2c1", "inhibition": -0.15},
      {"smiles": "c1csc(-c2nc(N3CCCC3)ncc2-c2ccsc2)n1", "inhibition": 1.26},
      {"smiles": "Cc1nc(N)nc(N)c1OCc1cccc2c1ccc1ccccc12", "inhibition": 2.84},
      {"smiles": "COc1ccc(Cl)cc1N1CCN(CCCNC(=O)c2ccc(-c3nc4cc(Cl)c(F)cc4[nH]3)s2)CC1", "inhibition": 2.06},
      {"smiles": "COc1cc(CS(C)(=O)=O)ccc1Nc1nccc(-c2c(-c3cccc(NC(=O)c4c(F)cccc4F)c3)nn3ccccc23)n1", "inhibition": 7.36},
      {"smiles": "O=C(NCc1ccccc1)c1nn(CCCN2CCC(N3CCCC3)CC2)cc1-c1ccc(Cl)c(Cl)c1", "inhibition": 0.9},
      {"smiles": "O=C(C=Cc1ccc(-c2ccccc2)cc1)N1CCC(CCN2CCC(c3c[nH]c4ccccc34)CC2)CC1", "inhibition": -1.2},
      {"smiles": "Cc1cccc2nc(-c3ccc(-c4ccc(NC(=O)Nc5ccc(Cl)c(Cl)c5)cc4)cc3)[nH]c12", "inhibition": 1.71},
      {"smiles": "CC(C)C(=O)NC(c1ccc(Cl)cc1)c1ccc2cccnc2c1O", "note": "(stereo not given)", "inhibition": 2.63},
      {"smiles": "COCCCN=C(S)NN=C(C)c1ccccn1", "inhibition": 0},
      {"smiles": "COc1cncc(/C=C/c2cncc(C(=O)NCCc3ccc(Cl)cc3Cl)c2)c1", "inhibition": 3.94},
      {"smiles": "CCOc1ccc(C(=O)Nc2cc(Cl)ccc2O)cc1Cl", "inhibition": -1.5},
      {"smiles": "Nc1nc(N)c2nc(C3CC=CCC3)c(N)nc2n1", "note": "(stereo not given)", "inhibition": -0.04},
      {"smiles": "Cc1ccc(-c2nc(NC(=O)Nc3ccc(C(F)(F)F)cc3)sc2C)cc1Cl", "inhibition": 1.54},
      {"smiles": "CCCCCCCc1c(C)nc2c(OC)cccc2c1O", "inhibition": -0.9},
      {"smiles": "O=C(/C=C/c1ccc2ccccc2c1)NCCCCCN1CCC(c2c[nH]c3ccccc23)CC1", "inhibition": 0.03},
      {"smiles": "CCOc1ccc(Br)cc1/C=C/C(=O)Nc1ccc(C2CCN(C)CC2)cc1", "inhibition": 5.47},
      {"smiles": "COC(=O)c1cccc(CNCc2ccc(-c3cccc(-c4nc5cccc(C)c5[nH]4)c3)cc2)c1", "inhibition": -2.21},
      {"smiles": "O=C(Cc1c[nH]cn1)Nc1ccc(-c2cccc(-c3nc4cc(F)ccc4[nH]3)c2)cc1", "inhibition": 2.01},
      {"smiles": "COc1ccc(NS(=O)(=O)c2cccc(C(=O)Nc3ccc(C(F)(F)F)cc3)c2)cc1N1CCN(CC(C)C)CC1", "inhibition": 6.21},
      {"smiles": "Cc1cc(N2CCCC2)nc(NC(=N)Nc2cccc(C(F)(F)F)c2)n1", "inhibition": 2.22}
    ]}
  ]
}
